Screening data from PubChem BioAssay.
HADH2 inh = inhibitors of human HADH2 dehydrogenase | Q99714 | recombinant HADH2, NADH fluorescence, beta-hydroxybutyryl-CoA | Potency, µM (top dose mostly 57.1 µM), actives largely listed as inhibitors | hit rate 3.4% among 73,000 | AID 886; further: nearly all actives have a fitted effect of over 60% in size
Target sequence (Q99714 whole entry, looked up, one chain of several): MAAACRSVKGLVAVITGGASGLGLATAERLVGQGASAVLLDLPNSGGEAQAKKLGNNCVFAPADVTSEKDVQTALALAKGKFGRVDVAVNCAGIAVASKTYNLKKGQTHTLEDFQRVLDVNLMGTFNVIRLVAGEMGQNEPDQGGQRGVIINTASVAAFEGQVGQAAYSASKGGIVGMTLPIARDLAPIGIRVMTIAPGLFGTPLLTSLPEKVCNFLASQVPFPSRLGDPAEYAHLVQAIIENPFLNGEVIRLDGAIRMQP
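20 nM HADH2 + cpd, 15 min RT; add 1 mM NAD+/90 uM beta-hydroxybutyryl-CoA; kinetic fluorescence 360/450 nm, 4 min. Tris-HCl pH 9.0, 0.01% Tween-20.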
A350 fluor = A350 region autofluorescence; Compound autofluorescence, 340/450 nm, Alexa 350 dye-equivalents; hits give high values; max dye-equivalent concentration, M; hit rate 11% among 59,000; in the data active means max dye-equivalent concentration above about 10 nM; inconclusive means mostly about 1.1 nM to 9.6 nM
4MU fluor = compounds fluorescent in 4-MU spectral region | compound autofluorescence, 340/450 nm, 4-MU equivalents; hits give high values | max dye-equivalent concentration, M | hit rate 11% among 59,000 | AID 589; in the data active means max dye-equivalent concentration above about 10 nM; inconclusive means mostly about 1.1 nM to 9.6 nM
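Intrinsic fluorescence at 340/450 nm (ex/em) was read after 15 min at room temperature in pH 8.0, 100 mM Tris. Each compound concentration expressed as 4-MU-equivalent concentration from a six-point 4-MU standard series on each plate.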
CRE Fsk mod = modulators of forskolin-stimulated CRE signaling in CHO cells | CHO CRE-bla reporter (cAMP response element driving beta-lactamase), forskolin EC10, beta-lactamase ratio | AID 662 | Potency, µM (highest dose often 38.2 µM), usual class: activators | hit rate 2.5% among 71,000; active means well fitted activation curve with a large enough effect in the signal ratio, with a control signal flat, not every such curve was filed as active; inconclusive means small, poorly fitted or top-dose-only effect, or effect the other way, or a change in a side signal; the % refers to the signal ratio
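Cells were plated overnight at 37 °C, exposed to compound titrations plus EC10 NKH 477 for 3 h, then given CCF4 dye for 2 h at room temperature. Blue/green (460/530 nm) ratio was converted to %Activity and AC50 values calculated.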
HSD17B inh = blocks hydroxysteroid 17-beta dehydrogenase activity | recombinant HSD17B10, NADH fluorescence kinetic | Potency, µM (series often up to 57.1 µM), most hits filed as inhibitors | hit rate 7.6% among 75,000 | Q99714;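 further: the protocol describes HADH2 (HSD17B10) and not the HSD17B4 of the title; nearly all actives have a fitted effect of over 70% in size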
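20 nM HADH2, pH 9.0 Tris/Tween; cpd preinc 15 min RT; start w/ 1 mM NAD+ + 90 uM b-hydroxybutyryl-CoA; kinetic fluor ex360/em450 q30s x 4 min; delta last-first.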
AID923 = qHTS Assay for Allosteric/Competitive Inhibitors of Caspase-1: Spectroscopic Profiling in AFC Spectral Region; compound fluorescence, AFC spectral region (405/520 nm); Potency, µM (titrated, usually from 57.5 µM), hits mostly activators; hit rate 1.1% among 75,000; AID 923, 2007
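Titrations up to 57 uM read every 20 sec for 3 min (405/520 nm) with 50 nM caspase 1 and 5 uM Ac-WEHD-AFC, pH 7.5 HEPES buffer. Fluorescence-vs-time intercept gave baseline, scaled against on-plate AFC standard.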
Large screens that a line does not name were inactive; ! = not active in a repeat. Shown are actives, neighbours in structure and some others; about 14% of the full set was active somewhere. Unless noted, the call rests on the fitted dose curve; in most records, active means well fitted curve in the direction sought with a large enough effect; inconclusive means small, poorly fitted or top-dose-only effect, or another doubt; inactive means no such curve, though single readings can be large; an effect the other way counts as inactive or inconclusive.

CC(=O)Nc1ccccc1C=C1c2ccccc2-c2ccccc21	none
CN(C)CCCN1c2ccccc2Sc2ccccc21	A350 fluor 1.8e-07M!, 4MU fluor 1.8e-07M!, CRE Fsk mod inconclusive
COc1ccccc1NC(=O)N(Cc1ccco1)Cc1cc2cccc(C)c2[nH]c1=O	none
O=C(c1cc(N2CCCCC2)nc2ccccc12)N1CCOCC1	A350 fluor 7e-08M, 4MU fluor 5.9e-08M (no result: HADH2 inh, CRE Fsk mod, HSD17B inh, AID923)
C[C@@H](c1ccccc1)N1C(=O)[C@H]2[C@H]3[C@H](O)[C@H](O)C/C(=N/OCc4ccccc4)[C@H]3CC[C@@H]2C1=O	none (no result: A350 fluor, 4MU fluor, CRE Fsk mod)
CCn1c(N)c(C(=O)NCc2cccnc2)sc1=S	HADH2 inh inconclusive, CRE Fsk mod inconclusive
COCCCNC(=O)Cn1nc(-c2ccc(C)cc2)ccc1=O	A350 fluor inconclusive, HSD17B inh 25µM
COC(=O)Nc1nc2ccc(S(=O)c3ccccc3)cc2[nH]1 (configuration not stated)	HSD17B inh inconclusive (no result: HADH2 inh, A350 fluor, 4MU fluor, CRE Fsk mod)
CCn1c2ccccc2c2nnc(SCC(=O)OCN3C(=O)c4ccccc4C3=O)nc21	CRE Fsk mod inconclusive (no result: A350 fluor, 4MU fluor)
Cc1ccc(O)c(-c2cc3ccccc3[nH]2)c1	HADH2 inh 3.2µM, CRE Fsk mod inconclusive, HSD17B inh 16µM (no result: A350 fluor, 4MU fluor)
Cc1sc2nc3c(C(=O)N4CCN(c5ncccn5)CC4)cccn3c(=O)c2c1C	A350 fluor 2.63e-08M, 4MU fluor 2.56e-08M, CRE Fsk mod inconclusive
CS(=O)(=O)Nc1cccc(-c2ccc3ncnc(NCc4cccnc4)c3c2)c1	CRE Fsk mod inconclusive, HSD17B inh inconclusive
CC[C@@]12CCCN3CCc4c(n(c5ccccc45)[C@](O)(C(=O)OC)C1)[C@H]32	A350 fluor 1.6e-08M!, 4MU fluor 1.8e-08M!, CRE Fsk mod inconclusive
OC[C@H]1O[C@@H](n2cnc3c(NCCc4ccccc4)ncnc32)[C@H](O)[C@H]1O	none (no result: A350 fluor, 4MU fluor, CRE Fsk mod)
CC(C)OC(=O)C(C#N)c1nc2ccccc2nc1N1CCCC1 (configuration not stated)	A350 fluor 8.5e-08M, 4MU fluor 7.3e-08M (no result: HADH2 inh, CRE Fsk mod, HSD17B inh, AID923)
CCCn1cnc2c(SCC(=O)O)nc(N)nc21	none
CCOC(=O)Cc1nnc(NC(=O)CSc2nnc3c4ccccc4n(C(C)C)c3n2)s1	CRE Fsk mod 10µM
C[C@H](CCC(=O)O)[C@H]1CC[C@]2(C)[C@@H]3C(=O)C[C@H]4C(C)(C)[C@@H](O)CC[C@]4(C)[C@H]3C(=O)C[C@@]12C	none
O=c1c2ccccc2nc(SCc2cn3ccsc3n2)n1-c1ccc(F)cc1	CRE Fsk mod 3.98µM
CSCCC(NC(=O)C1CCC(C)CC1)C(=O)N1CCN(c2ccccn2)CC1 (configuration not stated)	HSD17B inh 25µM
Cc1ccc(-c2ccc(=O)n(CC(=O)NCCN(C)C)n2)cc1	none
COc1ccc2oc(-c3ccccc3)c(C(N)=O)c2c1	HADH2 inh inconclusive, HSD17B inh 25µM (no result: A350 fluor, 4MU fluor)
C[C@@H]1c2ccccc2Cn2cc3c(c21)C(=O)c1cccc(OP(=O)(O)OCc2ccccc2)c1C3=O	HADH2 inh 3.16µM, A350 fluor 2.7e-08M, 4MU fluor 2.82e-08M, HSD17B inh inconclusive
O=C(Cc1ccc2cccnc2c1)c1ccc(O)cc1O	A350 fluor 5.41e-08M, 4MU fluor 4.38e-08M, CRE Fsk mod inconclusive
Clc1ccc2c(c1)[C@H]1OCC[C@H]1[C@@H](c1ccco1)N2	none (no result: A350 fluor, 4MU fluor)
COc1ccc2cc(C(c3nnnn3Cc3ccc(F)cc3)N3CCCCCC3)c(=O)[nH]c2c1 (configuration not stated)	A350 fluor inconclusive, 4MU fluor inconclusive, CRE Fsk mod inconclusive
CCCCOC(=O)Nc1nnc(CCOCC)s1	A350 fluor inconclusive, 4MU fluor inconclusive, CRE Fsk mod inconclusive, HSD17B inh 25µM
CCNC(=O)[C@@H]1O[C@@H](n2cnc3c(NCc4ccccc4)ncnc32)[C@@H](O)[C@H]1O	A350 fluor inconclusive, 4MU fluor inconclusive (no result: HSD17B inh, AID923)
NC1=N[C@H](c2ccc(Cl)cc2)N(c2ccc(S(=O)(=O)Nc3ncccn3)cc2)C(N)=N1	none
C=C1CC[C@@H](O)C/C1=C/C=C1\CCC[C@]2(C)[C@@H]1CC[C@H]2[C@@H](C)/C=C\[C@@H](C)C(C)C	CRE Fsk mod inconclusive (no result: HSD17B inh, AID923)
O=C1NC(=O)C(CC(=O)N(Cc2ccco2)C2(C(=O)NC3CCCCC3)CCCCC2)N1 (configuration not stated)	none
O=C(O)CSc1nnc(Cn2nnc3ccccc32)n1CCc1ccccc1	A350 fluor inconclusive, 4MU fluor inconclusive, CRE Fsk mod 7.94µM, HSD17B inh inconclusive
COc1ccccc1N1CC(O)=C(c2nc3ccccc3c(=O)[nH]2)C1=N	A350 fluor 1.1e-08M, 4MU fluor inconclusive, HSD17B inh 32µM
COc1ccc(-n2nc3ccccc3n2)cc1	A350 fluor inconclusive
Cc1ccc(CNC(=O)[C@H]2C[C@@H]2[C@H](NP(=O)(c2ccccc2)c2ccccc2)c2ccccc2)o1	none (no result: A350 fluor, 4MU fluor)
Cc1ccc(S(=O)(=O)N[C@@H]2COC(=O)C/C=C\[C@H](C)COC(=O)N[C@@H](C)C(=O)C/C=C\[C@H]2C)cc1	none (no result: A350 fluor, 4MU fluor, CRE Fsk mod)
O=C(CN1CCOCC1)OCCCC1CCCCC1	A350 fluor 4.54e-08M, 4MU fluor 3.35e-08M
CNc1nc(-c2ccc(N(C)C)cc2)nc2ccccc12	HADH2 inh inconclusive, A350 fluor inconclusive, CRE Fsk mod inconclusive, HSD17B inh 20µM
Cn1c(SC/C=C/c2ccccc2)nnc1-c1cnccn1	none
COc1ccccc1N1CCN(CCCNc2cc(=O)n(C)c(=O)n2C)CC1	A350 fluor 1.46e-08M!, 4MU fluor 1.69e-08M!
CC#N	none (no result: A350 fluor, 4MU fluor)
O=C(Cn1cnc2ccccc2c1=O)Nc1ccc2c(c1)CCC2	none
COc1ccccc1-c1nc(C#N)c(N2CCN(Cc3ccccc3)CC2)o1	HADH2 inh inconclusive, A350 fluor 1.4e-08M, 4MU fluor 2.3e-08M, CRE Fsk mod 13µM, HSD17B inh 25µM
O=C(O)[C@H]([C@H]1NCCS1)N1C(=O)c2ccccc2C1=O	none
Fc1ccc2c(c1)[C@H]1OCC[C@H]1[C@@H](c1ccco1)N2	HADH2 inh inconclusive, A350 fluor 2.8e-07M, 4MU fluor 2.5e-07M, CRE Fsk mod inconclusive, HSD17B inh 32µM
COc1cc2c(cc1NC(=O)CN1C(=O)NC3(CCc4ccccc43)C1=O)oc1ccccc12 (configuration not stated)	HADH2 inh inconclusive, HSD17B inh 25µM
CC/C=C1/OC(=O)c2ccccc21	none (no result: A350 fluor, 4MU fluor)
